Laboratory results reported in PubChem BioAssay (Tox21).
Records with an inconclusive call do not appear. Values without a mark were called inactive. The source made the active and inactive calls. Calls come from the whole dose curve.

experiment: qHTS assay to identify small molecule agonists of H2AX - cell viability counter screen (AID 1224847); conditions: CHO-K1 viability, CellTiter-Glo luminescence, 3 h; series mostly up to 154 µM; activity change, negative = cytotoxicity: at the top concentration; note: top concentration of the series differs between compounds; nearly all actives have a fitted effect of over 30% in size
Description: National Center for Advancing Translational Sciences [NCATS]
NIH Chemical Genomics Center [NCGC]
U.S. Environmental Protection Agency [EPA]
National Institutes of Environmental Health Sciences [NIEHS]
National Toxicology Program [NTP]
U.S. Food and Drug Administration [FDA]
HTRF phospho-H2AX (Ser139) assay (Cisbio Bioassays, US) enables the quantitative detection of the histone variant H2AX when phosphorylated on serine 139. When double-stranded DNA breaks, either by ionizing radiation or endogenous physiological processes, H2AX becomes phosphorylated at Ser139. This phospho-Ser139 serves as a sensitive biomarker for the detection of such breaks, localizing the site of DNA repair. So, HTRF phospho-H2AX Ser139 is a pertinent assay to study genome stability, the cell cycle, DNA repair, and it serves as a biomarker for cancer, and to understand aging. Wild type CHO-K1 cells were used to identify the inducers of Phospho-H2AX Ser 139 from the Tox21 compound collections. Also cytotoxicity of the Tox21 10K compound library against the CHO-K1 cell line was tested by measuring the cell viability using CellTiter-Glo assay (Promega, Madison, WI).
Tox21 Assay Protocol Summary:
The CHO-K1 cells suspended in culture medium containing 10% FBS were dispensed at 1000 cells/ 3 ul/well in 1536-well white wall/solid bottom plates (Greiner Bio-One North America, NC) using a Multidrop Combi (Thermo Fisher Scientific Inc., Waltham, MA). After the assay plates were incubated at 37C overnight, 23 nl of compounds at 15 concentrations (from 5-48 columns) or positive control (from 1 to 4 columns) were transferred to the assay plates using a Pintool station (Wako, San Diego, CA) into each well resulting in a final DMSO concentration of 0.76%. After 3hr incubation at 37C, 3 uL/well CellTiter-Glo luminescent cell viability reagent (Promega Corporation, Madison, WI) was added using a Flying Reagent Dispenser (FRD) (Aurora Discovery, CA). After incubation at room temperature for 30 min, the luminescence intensity was read using a ViewLux plate reader (PerkinElmer, Waltham, MA).
% is set by controls: 0 for no effect and ±100 for the full control effect.

Row | SMILES | outcome | activity change, negative = cytotoxicity
1 | O=C(O)c1ccc(C(=O)O)c(C(=O)O)c1 | inactive | 
2 | O=S(=O)(O)c1ccc(N=Nc2c(O)ccc3cc(S(=O)(=O)O)ccc23)cc1 |  | -5.18%
3 | CCCCCCCO | inactive | 
4 | COc1ccc(OC)cc1 | inactive | 
5 | CN(C)CCOC(=O)COc1ccc(Cl)cc1 | inactive | 
6 | NCCCCCCN | inactive | 
7 | COc1ccc([N+](=O)[O-])cc1N | inactive | 
8 | CC(=O)OCCOC(C)=O | inactive | 
9 | O=C(O)/C=C/C(=O)O | inactive | 
10 | O=C(O)c1ccccc1C(=O)O | inactive | 
11 | CCCCCCCCCCCCCCCC(=O)OC(C)C | inactive | 
12 | O=C(O)c1ccc(S(=O)(=O)N(Cl)Cl)cc1 | inactive | 
13 | COC(=O)CCCC(=O)OC | inactive | 
14 | COCCOC(=O)c1ccccc1C(=O)OCCOC | inactive | 
15 | CC1(C)NC(=O)NC1=O | inactive | 
16 | N#Cc1ccccc1 | inactive | 
17 | C=CC(C)CCCC(C)(C)O (stereo not given) |  | -1.67%
18 | CC1(C)OC[C@@H]2O[C@@]3(C(=O)O)OC(C)(C)O[C@H]3[C@@H]2O1 | inactive | 
19 | COc1ccc(CCC(C)=O)cc1 | inactive | 
20 | Cc1ccc(S(=O)(=O)N=C=O)cc1 | inactive | 

Row | SMILES | outcome | activity change, negative = cytotoxicity
21 | C=CC[N+](C)(C)CC=C | inactive | 
22 | COc1cc(OC)c(C(=O)CCCN2CCCC2)c(OC)c1 | inactive | 
23 | CN/C(=C\[N+](=O)[O-])NCCSCc1csc(CN(C)C)n1 | inactive | 
24 | OCc1ccccc1 |  | 0.132%
25 | CC(C)(C)c1cc(Cc2cc(C(C)(C)C)c(O)c(C(C)(C)C)c2)cc(C(C)(C)C)c1O | inactive | 
26 | O=C1c2ccccc2CCc2ccccc21 | inactive | 
27 | CCCCCC(=O)O | inactive | 
28 | C=CCc1ccc(OC)c(OC)c1 | inactive | 
29 | CC1(C)S[C@@H]2[C@H](NC(=O)COc3ccccc3)C(=O)N2[C@H]1C(=O)O | inactive | 
30 | CC(C)CC(C)O (stereo not given) | inactive | 
31 | CC(=O)OCc1ccco1 | inactive | 
32 | CCNc1ccccc1 |  | -4.06%
33 | CCOCCOCCOCCO | inactive | 
34 | CC(C)CC(=O)CC(C)CC(C)C (stereo not given) | inactive | 
35 | COC(=O)c1cccnc1 |  | 3.86% [at 70.9 µM]
36 | O=C1CCCC1 | inactive | 
37 | Cc1ccc2ncccc2c1 | inactive | 
38 | CCCCOC(=O)c1ccc(N)cc1 | inactive | 
39 | c1ccc(Oc2ccccc2)cc1 | inactive | 
40 | Cc1ccc(C(C)C)c(O)c1 | inactive | 
